Experiment [1] can be described thus: qHTS RealTime-Glo MT Cell Viability Assay in HepG2 cells - 8 hour (AID 1224873). Further: nearly all actives have a fitted effect of over 55% in size. The gist of the method: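 Real-time viability: cells seeded at 600 per well together with NanoLuc and cell-permeant prosubstrate, compounds added after 5 h incubation. Luminescence tracked at 0, 8, 16, 24, 32 and 40 h of exposure.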
In general terms: In qHTS, concentration-response curves come from the screen itself.

Experiment [2] can be described thus: A CellTox Green Cytotoxicity Assay to monitor cytotoxicity in HEK293 cells - 24 hour (AID 1224875). Further: series mostly up to about 77 µM; nearly all actives have a fitted effect of over 45% in size. The gist of the method: (§1)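 Cytotoxicity was tracked continuously in HEK293 cells by a DNA-binding dye excluded from viable cells. Compounds were transferred in DMSO 5 h after seeding; fluorescence was recorded at intervals up to 40 h.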
A short description of experiment [3]: A CellTox Green Cytotoxicity Assay to monitor cytotoxicity in HepG2 cells - 16 hour (AID 1224876). Further: nearly all actives have a fitted effect of over 45% in size. Further: potency means the concentration at half of the fitted maximal effect. The gist of the method:
(§2)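 Real-time, homogeneous cytotoxicity readout: dead-cell DNA staining by CellTox Green in HepG2 monolayers, fluorescence measured at timed intervals up to 40 h of continuous compound exposure.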

Experiment [4] in a line: qHTS RealTime-Glo MT Cell Viability Assay in HepG2 cells - 32 hour (AID 1224877). Further: nearly all actives have a fitted effect of over 55% in size. The gist of the method: (§3)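 Cell number in HepG2 cultures estimated from NanoLuc luminescence generated by metabolic reduction of a prosubstrate by living cells. The homogeneous, nonlytic format allowed repeated reads at 0, 8, 16, 24, 32 and 40 h of compound exposure.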
Experiment [5] in a line: A CellTox Green Cytotoxicity Assay to monitor cytotoxicity in HepG2 cells - 24 hour (AID 1224878). Further: nearly all actives have a fitted effect of over 45% in size. Further: potency means the concentration at half of the fitted maximal effect. The gist of the method: as §2
A short description of experiment [6]: A CellTox Green Cytotoxicity Assay to monitor cytotoxicity in HepG2 cells - 40 hour (AID 1224879). Further: nearly all actives have a fitted effect of over 40% in size. Further: potency means the concentration at half of the fitted maximal effect. The gist of the method:
as §2

Experiment [7] in a line: qHTS RealTime-Glo MT Cell Viability Assay in HEK293 cells - 0 hour (AID 1224880). Further: top concentration of the series differs between compounds; nearly all actives have a fitted effect of over 45% in size. In a few lines:
(§4)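 Nonlytic bioluminescent viability monitoring. HEK293 at 600 cells/well with reagent; 5 h settle; compound transfer by pintool; plates held at 37 C and read at set time points.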

Experiment [8] in a line: A CellTox Green Cytotoxicity Assay to monitor cytotoxicity in HEK293 cells - 32 hour (AID 1224881). Further: nearly all actives have a fitted effect of over 40% in size. Further: potency means the concentration at half of the fitted maximal effect. In a few lines:
as §1

The nature of experiment [9]: A CellTox Green Cytotoxicity Assay to monitor cytotoxicity in HepG2 cells - 0 hour (AID 1224882). Further: nearly all actives have a fitted effect of over 35% in size. The gist of the method:
as §2

The nature of experiment [10]: A CellTox Green Cytotoxicity Assay to monitor cytotoxicity in HepG2 cells - 32 hour (AID 1224883). Further: nearly all actives have a fitted effect of over 50% in size. Further: potency means the concentration at half of the fitted maximal effect. The gist of the method: as §2
Experiment [11] in a line: A CellTox Green Cytotoxicity Assay to monitor cytotoxicity in HEK293 cells - 8 hour (AID 1224884). Further: nearly all actives have a fitted effect of over 35% in size. The gist of the method: as §1
Experiment [12] is described as follows: qHTS RealTime-Glo MT Cell Viability Assay in HepG2 cells - 16 hour (AID 1224885). Further: nearly all actives have a fitted effect of over 50% in size. In a few lines:
as §3

The nature of experiment [13]: A CellTox Green Cytotoxicity Assay to monitor cytotoxicity in HEK293 cells - 16 hour (AID 1224888). Further: nearly all actives have a fitted effect of over 35% in size. The gist of the method: as §1
Experiment [14] is described as follows: qHTS RealTime-Glo MT Cell Viability Assay in HepG2 cells - 0 hour (AID 1224889). Further: nearly all actives have a fitted effect of over 50% in size. In a few lines:
as §3

A short description of experiment [15]: A CellTox Green Cytotoxicity Assay to monitor cytotoxicity in HepG2 cells - 8 hour (AID 1224890). Further: nearly all actives have a fitted effect of over 45% in size. Further: potency means the concentration at half of the fitted maximal effect. In a few lines: as §2
Experiment [16] is described as follows: qHTS assay to identify small molecule antagonists of the estrogen receptor alpha (ER-alpha) signaling pathway using the BG1 cell line in the presence of 0.1 nM 17-beta-estradiol - cell viability counter screen (AID 1259241). Further: nearly all actives have a fitted effect of over 40% in size. The gist of the method:
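Cells were plated and left 24 hr, compounds in DMSO were pinned in, 17beta-estradiol was added to 0.1 nM final, and after 22 hr CellTiter-Fluor reagent was added for 30 min before fluorescence was read.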

The nature of experiment [17]: qHTS RealTime-Glo MT Cell Viability Assay in HEK293 cells - 40 hour (AID 1224874). Further: nearly all actives have a fitted effect of over 50% in size. Further: potency means the concentration at half of the fitted maximal effect. As to conditions: RealTime-Glo luminescence; max response: stronger effect = lower value. In a few lines: as §4
Experiment [18] in a line: qHTS RealTime-Glo MT Cell Viability Assay in HEK293 cells - 24 hour (AID 1224886). Further: nearly all actives have a fitted effect of over 50% in size. Further: potency means the concentration at half of the fitted maximal effect. The gist of the method: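 Homogeneous bioluminescent viability format in HEK293 cells (600 cells/well). Following 5 h at 37 C/5% CO2, 23 nL compound was pintooled; the signal was measured repeatedly during 40 h incubation.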
Experiment [19] can be described thus: qHTS RealTime-Glo MT Cell Viability Assay in HEK293 cells - 8 hour (AID 1224887). Further: nearly all actives have a fitted effect of over 50% in size. Further: potency means the concentration at half of the fitted maximal effect. The gist of the method: as §4

The source of these data is PubChem BioAssay (Tox21).

Several values for one entry are separate records, joined by “and”; a condition that tells them apart may be missing. Equal values may be shown once. Records with an inconclusive call do not appear. Some compounds were tested as several samples or in several runs, with calls that do not always agree. Activity calls are given as the source filed them. The call rests on the fitted dose curve; in most records, active means well fitted curve in the direction sought with a large enough effect in the repeat runs; inconclusive means weak or mixed curves; inactive means no such curve, though single readings can be large; an effect the other way counts as inactive or inconclusive.
On the % scale 0 is the no-effect control and ±100 the full control effect.

For `CCN(C(=O)N(CC)c1ccccc1)c1ccccc1`, the Potency result in [1], in experiment [2], in experiment [3], in experiment [4], in experiment [5] and in experiment [6] was “inactive” in each case. Further, the Potency result in experiment [7], in [8], in [9], in [10], in experiment [11] and in experiment [12] was “inactive” in each case. Besides, the Potency result in experiment [13], in experiment [14], in experiment [15] and in experiment [16] was “inactive” in each case.

As for `OCCCCCCCCCCCCBr`, the Potency result in experiment [1], in experiment [2], in experiment [3], in [4], in experiment [5] and in experiment [7] was “inactive” each time. For the same compound, the Potency entry in experiment [8], in experiment [9], in experiment [11], in experiment [12], in experiment [13] and in experiment [14] was “inactive” each time. Besides, the Potency result in experiment [15] and in experiment [16] was “inactive” in each case. Further, in experiment [6], the Potency is 11.1 µM (active).

For `Oc1ccc(N=Nc2ccccc2)cc1`, the Potency result in experiment [1], in experiment [3], in [4], in experiment [7], in experiment [9] and in experiment [12] was “inactive” each time. Besides, the Potency entry in experiment [15] was “inactive”. Also, the Potency in experiment [17] is 22.2 µM (active); in experiment [8] it was 44.2 µM (active); in experiment [18], 17.6 µM (active); in experiment [19], 19.8 µM (active).

In the case of `CC[C@@]1(O)C(=O)OCc2c1cc1n(c2=O)Cc2c-1nc1ccccc1c2/C=N/OC(C)(C)C`, the Potency result in experiment [1], in [2], in experiment [7], in experiment [8], in experiment [9] and in experiment [11] was “inactive” in each case. The Potency result in experiment [13], in experiment [14], in [15] and in experiment [16] was “inactive” in each case. Besides, the Potency in experiment [3] was 3.38 µM (active); in experiment [5], 0.848 µM (active); in [6], 1.07 µM (active); in [10], 1.07 µM (active); in [18] it was 0.0239 µM (active).

For `Oc1cccc2cc3cccc(O)c3c(O)c12`, the Potency entry in [1], in experiment [2], in experiment [3], in experiment [4], in [5] and in experiment [6] was “inactive” in each case. The Potency entry in [7], in [8], in experiment [9], in experiment [12], in [18] and in experiment [19] was “inactive” throughout. The Potency entry in experiment [13], in experiment [14] and in experiment [15] was “inactive” throughout.

With `CCCCCCCCS(=O)C(C)Cc1ccc2c(c1)OCO2` (stereo unspecified), the Potency result in [1], in experiment [2], in experiment [3], in experiment [4], in experiment [5] and in [6] was “inactive” throughout. Besides, the Potency entry in experiment [7], in [8], in experiment [9], in experiment [10], in [11] and in experiment [12] was “inactive” throughout. For the same compound, the Potency result in experiment [13], in experiment [14], in experiment [15] and in experiment [16] was “inactive” throughout.

Regarding `COCCCC/C(=N\OCCN)c1ccc(C(F)(F)F)cc1`, the Potency result in experiment [1], in experiment [2], in experiment [7], in experiment [8], in experiment [9] and in experiment [11] was “inactive” throughout. Further, the Potency entry in [12], in experiment [19], in experiment [13], in experiment [14], in [15] and in [16] was “inactive” throughout. Further, the Potency in experiment [6] and in [10] was 26.8 µM (active) in each case.

With `CCC1OCC(COc2ccc(Oc3ccccc3)cc2)O1` (stereo unspecified), the Potency result in [1], in [2], in [3], in experiment [4], in experiment [5] and in experiment [6] was “inactive” in each case. Besides, the Potency entry in experiment [7], in experiment [8], in [9], in experiment [10], in experiment [11] and in experiment [12] was “inactive” throughout. Also, the Potency result in experiment [13], in experiment [14], in [15] and in experiment [16] was “inactive” throughout.

As to `CCCC(C)c1ccccc1O` (stereo unspecified), the Potency result in experiment [1], in [4], in [7], in experiment [9], in experiment [12] and in experiment [18] was “inactive” throughout. For the same compound, the Potency entry in experiment [19], in [14] and in [16] was “inactive” throughout. In addition, the max response in [17] is -11.1% (inactive). Moreover, the Potency in [8] is 49 µM (active).

Turning to `Oc1ccc(C2(c3ccc(O)cc3)CC3CC2C2CCCC32)cc1` (stereo unspecified), the Potency result in experiment [1], in experiment [3], in experiment [4], in experiment [5], in [7] and in experiment [9] was “inactive” throughout. In addition, the Potency entry in [12], in experiment [13], in [14], in experiment [15] and in [16] was “inactive” in each case. For the same compound, the Potency in experiment [17] and in experiment [18] was 41.9 µM (active) each time.

In the case of `CN1CCC(Nc2ncc3ncnc(Nc4ccc(F)c(Cl)c4)c3n2)CC1`, the Potency result in experiment [1], in experiment [9], in [11], in [13], in experiment [14] and in experiment [15] was “inactive” each time. For the same compound, the Potency in experiment [17] was 10.7 µM (active); in experiment [3], 21.3 µM (active); in [5] it was 23.9 µM (active); in [6], 26.8 µM (active); in experiment [10], 26.8 µM (active); in experiment [18], 9.52 µM (active).

As for `O=c1cc(-c2ccc(O)cc2)oc2cc(O)cc(O)c12`, the Potency entry in experiment [1], in experiment [2], in [4], in experiment [7], in experiment [9] and in experiment [11] was “inactive” each time. In addition, the Potency result in experiment [12], in experiment [19], in [13] and in [16] was “inactive” each time. In addition, the Potency result was “inactive and 27.5 µM (active)” in experiment [3]; “inactive and 34.7 µM (active)” in experiment [5]; 38.9 µM (active) in experiment [6]; “inactive and 38.9 µM (active)” in [15].

In the case of `Cc1cc2c(cc1C(F)(F)F)N(C(=O)Nc1ccc(Oc3cccnc3C)nc1)CC2`, the Potency entry in experiment [1], in experiment [2], in experiment [3], in [7], in [8] and in experiment [9] was “inactive” in each case. The Potency entry in experiment [12], in experiment [13], in experiment [14] and in experiment [15] was “inactive” each time.

`Nc1ccccc1O`: the Potency entry in [1], in [2], in [3], in experiment [4], in [5] and in [6] was “inactive” each time. Also, the Potency result in [7], in experiment [8], in experiment [9], in [10], in experiment [12] and in experiment [13] was “inactive” each time. Also, the Potency result in experiment [15] is “inactive”.
